Activity calls are given as the source filed them.

For experiment [1], the system named is PRMT1 (protein arginine N-methyltransferase 1). Put plainly: PRMT1 binders on small-molecule microarrays, primary screen, biochemical, small-molecule microarray, 635 nm fluorescence (AID 1088).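 Also: binding of Prmt1 protein to compounds spotted on small-molecule microarray slides.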 To be noted: small-molecule microarray binding, higher = more signal.
Experiment [2] is described as follows: yeast growth modulation, basal conditions, primary screen, YJM789 clinical isolate, OD600, 24 h (AID 1089).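 Also: growth of clinical yeast isolate S. cerevisiae YJM 789 seeded 1000 cells per well; test concentration not given here.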 The following applies: S. cerevisiae YJM789 growth, higher = more signal, called active from +8 up or from −8 down.
A short description of experiment [3]: fission yeast growth modulation, primary screen, strain 972, OD600, 24 h, no modulator (AID 1090).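 Also: basal condition with compound alone and no growth modifier present; test concentration not given here.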 The following applies: S. pombe 972 growth, higher = more signal, called active from +8 up or from −8 down.
A short description of experiment [4]: S. cerevisiae growth modulation with rapamycin, primary screen, strain BY4716, OD600, 96 h (AID 1091). Also: test concentration not given here. To be noted: higher = more signal, called active from +8 up or from −8 down.
Experiment [5] addresses Torsin-1A-interacting protein 2 (Homo sapiens) (UniProt Q8NFQ8). Description: LULL1 binders on small-molecule microarray, primary screen, cell lysate, human LULL1 lysate, 635/667 nm fluorescence (AID 1092).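 Also: probe is lysate of COS7 cells overexpressing human LULL1; score merges per-feature 667 nm fluorescence with signal-to-noise.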 The following applies: hLULL1 lysate binding, 635 nm fluorescence, higher = more signal.
Experiment [6] is described as follows: E. coli growth modulation, two-sided OD650, primary screen, E. coli filamentation project, strain DRC41, 24 h (AID 1093).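 Also: MC1000 strain lacking acrAB efflux and sulA so SOS filamentation is blocked; test concentration not given here.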 To be noted: OD650, 24 h, higher = more signal, called active from +8 up or from −8 down.
Experiment [7] in a line: small-molecule microarray binders of probe aLefty2, primary screen, biochemical, biotinylated probe, 635/667 nm fluorescence (AID 1094).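 Also: score merges spot fluorescence near 667 nm with spot signal-to-noise ratio.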 The following applies: higher = more signal.
The test system of experiment [8] is Noggin (protein binding on small-molecule microarray). Put plainly: Noggin binders on small-molecule microarray, primary screen, biochemical, 635/667 nm fluorescence (AID 1095).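 Also: score merges 667 nm feature fluorescence with signal to noise over triplicate slides.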 The following applies: 635 nm fluorescence, higher = more signal.
Experiment [9] deals with Neurogenic locus notch homolog protein 3 (Homo sapiens) (UniProt Q9UM47). Description: NOTCH3 binders on small-molecule microarray, primary screen, biochemical, 635/667 nm fluorescence (AID 1096). To be noted: NOTCH3 binding, 635 nm fluorescence, higher = more signal.
Chain of Neurogenic locus notch homolog protein 3 (Homo sapiens) (Q9UM47 whole entry, looked up): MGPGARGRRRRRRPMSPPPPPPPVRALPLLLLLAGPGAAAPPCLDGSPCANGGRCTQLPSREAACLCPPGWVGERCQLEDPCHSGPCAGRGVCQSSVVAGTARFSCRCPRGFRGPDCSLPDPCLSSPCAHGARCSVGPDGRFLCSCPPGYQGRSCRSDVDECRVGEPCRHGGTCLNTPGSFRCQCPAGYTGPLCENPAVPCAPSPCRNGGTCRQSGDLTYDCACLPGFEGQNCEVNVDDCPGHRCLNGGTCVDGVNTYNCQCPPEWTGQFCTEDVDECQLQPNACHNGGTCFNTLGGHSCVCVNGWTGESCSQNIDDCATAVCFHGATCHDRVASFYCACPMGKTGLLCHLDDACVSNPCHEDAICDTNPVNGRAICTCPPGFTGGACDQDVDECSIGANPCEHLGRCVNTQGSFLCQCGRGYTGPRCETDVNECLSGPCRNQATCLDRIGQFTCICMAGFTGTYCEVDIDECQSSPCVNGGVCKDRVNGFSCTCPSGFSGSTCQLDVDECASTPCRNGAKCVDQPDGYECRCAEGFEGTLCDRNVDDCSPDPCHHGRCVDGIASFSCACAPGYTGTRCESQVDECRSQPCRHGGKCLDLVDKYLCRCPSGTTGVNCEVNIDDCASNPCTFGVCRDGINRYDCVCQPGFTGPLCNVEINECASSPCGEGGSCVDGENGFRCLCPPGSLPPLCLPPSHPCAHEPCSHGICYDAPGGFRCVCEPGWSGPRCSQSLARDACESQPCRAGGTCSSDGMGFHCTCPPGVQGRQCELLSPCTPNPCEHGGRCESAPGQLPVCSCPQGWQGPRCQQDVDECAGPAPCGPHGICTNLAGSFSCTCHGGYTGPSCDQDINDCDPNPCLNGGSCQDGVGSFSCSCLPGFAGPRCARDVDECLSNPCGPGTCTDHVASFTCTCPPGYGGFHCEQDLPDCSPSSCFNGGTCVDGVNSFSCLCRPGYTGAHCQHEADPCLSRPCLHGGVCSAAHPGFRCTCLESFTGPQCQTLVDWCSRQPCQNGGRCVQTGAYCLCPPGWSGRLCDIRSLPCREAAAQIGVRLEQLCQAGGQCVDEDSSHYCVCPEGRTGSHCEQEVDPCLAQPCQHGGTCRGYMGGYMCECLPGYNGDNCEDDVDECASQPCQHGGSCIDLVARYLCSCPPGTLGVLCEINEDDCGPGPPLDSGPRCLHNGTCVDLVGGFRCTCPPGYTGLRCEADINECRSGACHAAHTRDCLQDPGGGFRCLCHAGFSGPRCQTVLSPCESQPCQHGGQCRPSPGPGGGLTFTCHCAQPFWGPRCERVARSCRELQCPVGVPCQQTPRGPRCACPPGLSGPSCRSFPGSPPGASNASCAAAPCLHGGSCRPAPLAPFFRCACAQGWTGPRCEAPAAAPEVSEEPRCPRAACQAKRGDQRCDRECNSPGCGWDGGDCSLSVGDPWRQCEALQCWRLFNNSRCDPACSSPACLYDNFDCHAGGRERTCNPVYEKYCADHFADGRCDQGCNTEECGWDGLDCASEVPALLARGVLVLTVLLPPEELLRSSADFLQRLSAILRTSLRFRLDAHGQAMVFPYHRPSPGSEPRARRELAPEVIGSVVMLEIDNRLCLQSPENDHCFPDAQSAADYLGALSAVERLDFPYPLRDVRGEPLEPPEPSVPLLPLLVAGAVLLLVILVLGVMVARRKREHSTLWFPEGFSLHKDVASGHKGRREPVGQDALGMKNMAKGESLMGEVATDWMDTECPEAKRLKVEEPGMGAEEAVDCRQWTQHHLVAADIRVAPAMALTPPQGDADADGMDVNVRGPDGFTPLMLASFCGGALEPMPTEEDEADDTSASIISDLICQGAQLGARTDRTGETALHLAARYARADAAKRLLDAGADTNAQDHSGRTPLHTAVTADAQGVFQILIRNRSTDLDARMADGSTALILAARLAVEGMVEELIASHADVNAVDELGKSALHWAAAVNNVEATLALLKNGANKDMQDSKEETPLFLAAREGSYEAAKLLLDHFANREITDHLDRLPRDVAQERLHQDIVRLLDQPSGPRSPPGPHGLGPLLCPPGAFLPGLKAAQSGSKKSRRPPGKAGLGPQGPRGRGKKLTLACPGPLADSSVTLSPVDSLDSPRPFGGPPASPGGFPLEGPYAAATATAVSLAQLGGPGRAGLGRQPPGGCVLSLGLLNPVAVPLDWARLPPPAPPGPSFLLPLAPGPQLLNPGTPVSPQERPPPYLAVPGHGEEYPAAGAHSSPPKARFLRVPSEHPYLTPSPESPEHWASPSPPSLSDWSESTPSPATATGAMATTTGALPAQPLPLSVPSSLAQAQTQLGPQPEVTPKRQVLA
A short description of experiment [10]: small-molecule microarray binders of probe aEGFR, primary screen, biochemical, biotinylated probe, 635/667 nm fluorescence (AID 1097).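 Also: probe is a biotinylated anti-EGFR antibody binding compounds printed on slides; score combines fluorescence near 667 nm and signal to noise of each spot.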 The following applies: higher = more signal.

Chain of Torsin-1A-interacting protein 2 (Homo sapiens) (Q8NFQ8 whole entry, looked up): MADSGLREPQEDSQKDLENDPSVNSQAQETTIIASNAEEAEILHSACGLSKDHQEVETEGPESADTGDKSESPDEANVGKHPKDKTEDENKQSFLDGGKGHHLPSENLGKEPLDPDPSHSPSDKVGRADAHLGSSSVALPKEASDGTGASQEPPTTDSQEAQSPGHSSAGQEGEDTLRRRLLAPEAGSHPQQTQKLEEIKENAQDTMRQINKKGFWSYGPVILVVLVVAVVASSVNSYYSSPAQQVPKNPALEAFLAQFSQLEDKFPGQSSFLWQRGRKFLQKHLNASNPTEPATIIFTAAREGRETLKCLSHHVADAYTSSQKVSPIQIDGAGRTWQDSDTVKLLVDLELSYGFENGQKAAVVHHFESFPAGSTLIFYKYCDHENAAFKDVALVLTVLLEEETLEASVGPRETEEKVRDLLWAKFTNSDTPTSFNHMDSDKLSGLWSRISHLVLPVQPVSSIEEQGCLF

For `CCCCCCc1nc(-c2ccc(-c3ccc(Cl)c(Cl)c3)o2)cc2c1[Si](C(C)C)(C(C)C)OC2`, the composite z-score in experiment [1] is -0.849; in experiment [5] it was 0.582; in [7], -0.159; in experiment [8] it was -0.561; in experiment [9] it was -0.453; in [10], -0.257. Moreover, the z-score was -0.625 (inactive) in experiment [2], -7.54 (inactive) in experiment [3], 3.66 (inactive) in [4] and 0.66 (inactive) in experiment [6].
With `CCCCC(O)C1C=CC2C(=O)N(c3ccccc3)C(=O)C2N1Nc1ccc(C#N)cc1` (stereo not given), the composite z-score is 0.771 in experiment [1]; 3.14 in experiment [5]; 0.444 in experiment [7]; -0.358 in experiment [8]; 0.473 in experiment [9]; 0.247 in [10]. Also, the z-score in experiment [2] was 0.243 (inactive); in [3], 0.634 (inactive); in experiment [4], 1.64 (inactive); in [6], -1.11 (inactive).
As to `COc1ccc(C(=O)Nc2cccc(CN3C(=O)[C@]4(O[C@H](CC(=O)N5Cc6ccccc6C[C@H]5CO)[C@@H]([Si](C)(C)c5ccc(OC)cc5)[C@@H]4C)c4ccccc43)c2)cc1`, the composite z-score in experiment [1] was 1.55; in experiment [5] it was 0.906; in [7], -0.186; in experiment [8], 1.73; in experiment [9], 1.1; in experiment [10], -0.027. The z-score is 0.143 (inactive) in experiment [2], 1.46 (inactive) in experiment [3], 1.79 (inactive) in experiment [4] and 2.31 (inactive) in experiment [6].
Take `C=CCNC(=O)[C@H]1[C@@H]2C(=O)O[C@@H](c3ccccc3)[C@@H](c3ccccc3)N2[C@@H](c2ccccc2OCCO)[C@]12C(=O)N(C(=O)OCCOC)c1ccc(C#Cc3ccc(OC)cc3)cc12`: the composite z-score in [1] is 1.55; in [5] it was 2.94; in experiment [7], -0.0998; in experiment [8], 0.173; in experiment [9], 0.647; in experiment [10], -0.092. The z-score is 2.2 (inactive) in experiment [2], 0.823 (inactive) in experiment [3], 6.52 (inactive) in experiment [4] and 0.769 (inactive) in experiment [6].
Turning to `O=C1[C@H]2C=C(I)[C@H](C[C@@H]2c2ccccc2)[C@@]12CO2`, the composite z-score is 0.298 in experiment [1]; -0.0459 in experiment [5]; -0.238 in experiment [7]; 0.355 in [8]; -0.183 in experiment [9]; -0.139 in experiment [10]. Also, the z-score is -3.2 (inactive) in experiment [2], -19.3 (active) in experiment [3], -2.84 (inactive) in experiment [4] and -0.924 (inactive) in experiment [6].
Consider `CC1CC/C=C\[C@H]2OC34C=CCN(Cc5ccccc5)C(=O)[C@H]3N(CCCCCCO)C(=O)[C@@H]4C2C(=O)O1` (stereo not given in full), for which the composite z-score is 0.661 in experiment [1]; 2.31 in experiment [5]; -0.163 in experiment [7]; -1.78 in experiment [8]; -0.397 in experiment [9]; -0.0773 in experiment [10]. The z-score is -0.617 (inactive) in experiment [2], -0.623 (inactive) in experiment [3], -0.482 (inactive) in experiment [4] and 0.246 (inactive) in experiment [6].
For `CC1CC/C=C\[C@H]2OC34C=CCN(CCN5CCOCC5)C(=O)[C@H]3N(CCCO)C(=O)[C@@H]4C2C(=O)O1` (stereo not given in full), the composite z-score in [1] is -0.536; in experiment [5] it was -0.299; in experiment [7] it was -0.21; in experiment [8], -0.639; in [9] it was -0.271; in experiment [10], -0.239. For the same molecule, the z-score in [2] is 0.236 (inactive); in [3], -0.218 (inactive); in [4], 0.585 (inactive); in experiment [6], -0.546 (inactive).
Take `CC(C)NC(=O)[C@@H]1c2ccccc2C(=O)N(Cc2ccccc2C(F)(F)F)[C@H]1c1ccc(CO)cc1`: the composite z-score in experiment [1] is -0.123; in experiment [5] it was 2.36; in experiment [7], -0.241; in experiment [8] it was -0.238; in [9], 0.0828; in experiment [10], 0.668. The z-score in experiment [2] was -0.202 (inactive); in [3], 0.163 (inactive); in [4], -1.04 (inactive); in experiment [6], -0.327 (inactive).
For `C[N+](C)(C)CCCC[C@@H]1NC(=O)[C@@H]2C[C@H](C(=O)NCc3ccc(F)cc3)[C@H](c3ccc(O)cc3)N2C1=O`, the composite z-score in [1] was 0.116; in [5], 1.76; in experiment [7], -0.139; in [8], 0.401; in experiment [9], -0.146; in [10], -0.271. Further, the z-score in experiment [2] was 0.166 (inactive); in [3], 0.519 (inactive); in experiment [4] it was 0.425 (inactive); in experiment [6] it was -0.66 (inactive).
As for `Cc1ccc(S[C@]2(C(=O)NCC(F)(F)F)CC(=O)N(Cc3ccccc3C(F)(F)F)[C@@H]2c2ccc(CO)cc2)cc1`, the composite z-score in experiment [1] was 0.895; in experiment [5], 1.67; in experiment [7] it was 0.145; in experiment [8] it was -0.872; in [9] it was -0.462; in experiment [10], -0.0416. The z-score was -0.837 (inactive) in experiment [2], 0.0848 (inactive) in experiment [3], -0.203 (inactive) in experiment [4] and -0.254 (inactive) in [6].
Regarding `COC(=O)[C@]1(Cc2ccccc2)N=C(c2ccc(OCCCO)cc2)O[C@@H]1c1ccccc1CN=[N+]=[N-]`, the composite z-score in experiment [1] was 1.56; in experiment [5] it was 2.34; in experiment [7], 0.0647; in [8], 0.615; in experiment [9] it was 0.399; in experiment [10], -0.0967. The z-score is 0.738 (inactive) in experiment [2], 0.237 (inactive) in [3], 34.8 (active) in experiment [4] and -0.156 (inactive) in experiment [6].
Regarding `CCCCC(O)C1C=CC2C(=O)N(c3ccccc3)C(=O)C2N1Nc1ccc([N+](=O)[O-])cc1` (stereo not given), the composite z-score is 1.55 in experiment [1]; 3.68 in [5]; -0.144 in experiment [7]; 0.146 in [8]; 1.11 in experiment [9]; -0.0828 in [10]. In addition, the z-score was -0.676 (inactive) in experiment [2], 0.429 (inactive) in experiment [3], 0.154 (inactive) in experiment [4] and 0.916 (inactive) in [6].
As for `CN(C)c1ccc(C(O)C2C=CC3C(=O)N(Cc4ccccc4)C(=O)C3N2n2cnnc2)cc1` (stereo not given), the composite z-score is -0.765 in [1]; 0.0442 in [5]; 0.123 in [7]; 0.359 in experiment [8]; -0.139 in experiment [9]; -0.0649 in experiment [10]. The z-score in experiment [2] is -1.24 (inactive); in experiment [3], 0.396 (inactive); in [4], -0.528 (inactive); in experiment [6] it was 0.372 (inactive).
As to `C=CCOC(=O)[C@@H]1[C@H]2C(=O)O[C@H](c3ccccc3)[C@H](c3ccccc3)N2[C@H](c2ccc(OCCOC(=O)[C@H]3C[C@H]4C(=O)NCC(=O)N4[C@H]3c3cccc(OCCO)c3)cc2)[C@@]12C(=O)Nc1ccc(I)cc12`, the composite z-score in experiment [1] was 1.54; in [5] it was 2.7; in experiment [7], -0.0809; in [8], 0.963; in experiment [9], 1.1; in experiment [10] it was 0.0712. The z-score in [2] is 0.787 (inactive); in experiment [3], 1.44 (inactive); in experiment [4], 3.6 (inactive); in experiment [6], 0.002 (inactive).

The values are drawn from PubChem BioAssay.
